Laboratory results taken from the supplement of paper PMC8047044.

test system: Neuro-2a; experiment: neurite formation score, plate-normalized to DMSO control mean 5.04 (score (0-8 scale)); higher = more or longer neurites; conditions: 1 µM
Experimental: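 Neuro-2a mouse neuroblastoma cells in PLL-coated 96-well plates were pre-treated for 1 h in DMEM(+) with each kinase inhibitor at 1 µM, then switched to serum-free DMEM(-) with inhibitor to induce neurite outgrowth and fixed about 2-3 h later. Three blinded observers scored neurite formation from 0 (no neurites) to 8 (long neurites on almost all cells).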

| Structure (SMILES) | neurite formation score |
| --- | --- |
| O=c1[nH]c2ccc(Cl)cc2c(N[C@@H]2CN3CCC2CC3)c1-c1nc2ccccc2[nH]1 | 5.96 |
| CCN1CCN(C(=O)Cc2ccc(Nc3ncc(F)c(Nc4ccc(C(=O)Nc5ccccc5Cl)cc4)n3)cc2)CC1 [Aurora A Inhibitor I] | 3.69 |
| Cn1cc(C2=C(c3cn(C4CCN(Cc5ccccn5)CC4)c4ccccc34)C(=O)NC2=O)c2ccccc21 | 3.91 |
| CC(C)(C)c1cc(C=C(C#N)C#N)cc(Br)c1O | 4.24 |
| N#CC(C#N)=Cc1ccc(O)c(O)c1 | 4.91 |
| COc1cc([C@@H]2c3cc4c(cc3[C@H](O)[C@H]3COC(=O)[C@@H]23)OCO4)cc(OC)c1OC | 4.24 |
| Cc1ccccc1-n1c(Cn2cnc3c(N)ncnc32)nc2cccc(C)c2c1=O | 5.21 |
| CC(C)(C)c1cc(C=C(C#N)C#N)cc(C(C)(C)C)c1O [Tyrphostin 9] | 4.96 |
| COc1ccc(N(C(=O)Oc2c(C)cccc2C)c2ccnc(Nc3ccc(N4CCN(C)CC4)cc3)n2)c(OC)c1 | 3.88 |
| O=c1[nH]c2ccccc2n1C1CCN(Cc2ccc(-c3[nH]c4cc5ncnc5cc4nc3-c3ccccc3)cc2)CC1 [AKT inhibitor VIII] | 4.91 |
| COc1ccc2c(c[n+](C)c3c4cc5c(cc4ccc23)OCO5)c1OC [Chelerythrine Chloride] | 4.57 |
| COC[C@H]1OC(=O)c2coc3c2[C@@]1(C)C1=C(C3=O)[C@@H]2CCC(=O)[C@@]2(C)C[C@H]1OC(C)=O [Wortmannin] | 4.63 |
